The nature of experiment [1]: ATG_M_06_TRANS: Attagene TRANS-FACTORIAL HepG2 Assay for M06 Transcription Factor (Internal Marker) (AID 2282983; active = hit-call score of the fitted dose curve at least 0.9, where 1 is the maximum). The conditions noted are these: HepG2 Attagene TRANS M06 internal marker reporter. In outline: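 Measured by capillary electrophoresis of fluorescently labelled RT-PCR products, this endpoint reflects reporter mRNA in HepG2 cells harbouring exogenous NR-GAL4 reporter constructs after 24 h exposure, with DMSO as baseline.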

Experiment [2] in a line: ATG_M_32_TRANS: Attagene TRANS-FACTORIAL HepG2 Assay for M32 Transcription Factor (Internal Marker) (AID 2282984; active = hit-call score of the fitted dose curve at least 0.9, where 1 is the maximum;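 note: transcript level of a background control reporter unit measured by RT-PCR and capillary electrophoresis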). The conditions noted are these: HepG2 Attagene TRANS M32 internal marker reporter. The method in brief: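 Measures reporter mRNA induction in human HepG2 liver cells after 24 h chemical treatment. Transcripts from transiently transfected GAL4-UAS reporter units are amplified, fluorescently labelled and sized by capillary electrophoresis; gain of signal relative to DMSO.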

Experiment [3] deals with Nuclear receptor subfamily 4 group A member 2 (Homo sapiens) (UniProt P43354). Nature of the experiment: ATG_NURR1_TRANS: Attagene TRANS-FACTORIAL HepG2 Assay for human Nuclear Receptor Related Protein 1 (NURR1) (AID 2282985; active = hit-call score of the fitted dose curve at least 0.9, where 1 is the maximum). The conditions noted are these: HepG2 Attagene TRANS reporter, mRNA readout. The method in brief: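 Transient transfection of HepG2, human liver cells, with multiple GAL4-UAS reporter transcription units. Cells dosed 24 h, RNA isolated, reverse-transcribed, PCR-amplified, FAM-labelled, HpaI-digested, sized by capillary electrophoresis. DMSO served as negative control.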
Sequence of Nuclear receptor subfamily 4 group A member 2 (Homo sapiens) (P43354 whole entry, looked up, the tested form may be a part): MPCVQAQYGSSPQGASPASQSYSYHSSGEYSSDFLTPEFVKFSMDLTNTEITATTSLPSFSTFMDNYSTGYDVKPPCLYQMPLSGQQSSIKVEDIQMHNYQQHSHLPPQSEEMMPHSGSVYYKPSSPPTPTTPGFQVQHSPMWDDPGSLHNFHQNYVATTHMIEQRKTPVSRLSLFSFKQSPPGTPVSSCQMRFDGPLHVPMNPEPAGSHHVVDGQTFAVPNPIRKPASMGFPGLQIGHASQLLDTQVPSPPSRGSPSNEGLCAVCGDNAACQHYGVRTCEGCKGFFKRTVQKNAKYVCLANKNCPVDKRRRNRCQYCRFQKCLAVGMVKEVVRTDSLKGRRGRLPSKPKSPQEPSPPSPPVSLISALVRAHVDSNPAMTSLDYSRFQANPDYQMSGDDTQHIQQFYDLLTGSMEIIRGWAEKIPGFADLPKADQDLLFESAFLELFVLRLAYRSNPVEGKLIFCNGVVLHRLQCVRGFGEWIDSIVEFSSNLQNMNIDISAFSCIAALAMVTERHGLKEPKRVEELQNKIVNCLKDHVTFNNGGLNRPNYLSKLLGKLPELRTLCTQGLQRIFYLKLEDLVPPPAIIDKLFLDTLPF

Experiment [4] has as its target Transcriptional activator Myb (Homo sapiens) (UniProt P10242). Description: ATG_Myb_CIS: Attagene CIS-FACTORIAL HepG2 Assay for human Myeloblastosis (Myb) Proto-Oncogene Transcription Factor (AID 2282986). The conditions noted are these: HepG2 Attagene CIS-FACTORIAL Myb reporter transcription; actives raise or lower the signal. The method in brief:
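Reporter mRNA is quantified by RT-PCR and capillary electrophoresis 24 h after dosing HepG2 cells transfected with cis-regulated reporter units, which track endogenous transcription factor activity. Gain and loss of signal are fitted versus DMSO baseline.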

In experiment [5] the target is Nuclear respiratory factor 1 (Homo sapiens) (UniProt Q16656). Description: ATG_NRF1_CIS: Attagene CIS-FACTORIAL HepG2 Assay for human Nuclear Respiratory Factor 1 (NRF1) Orphan Gene (AID 2282987). The conditions noted are these: HepG2 NRF1 cis-element reporter, Attagene multiplex; actives raise or lower the signal. In outline: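 Endogenous NRF1-driven reporter transcription in transfected HepG2 cells after 24 h treatment. Readout: RT-PCR products, 6-FAM labelled and resolved by capillary electrophoresis; changes fitted both directions relative to DMSO.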
Sequence of Nuclear respiratory factor 1 (Homo sapiens) (Q16656 whole entry, looked up): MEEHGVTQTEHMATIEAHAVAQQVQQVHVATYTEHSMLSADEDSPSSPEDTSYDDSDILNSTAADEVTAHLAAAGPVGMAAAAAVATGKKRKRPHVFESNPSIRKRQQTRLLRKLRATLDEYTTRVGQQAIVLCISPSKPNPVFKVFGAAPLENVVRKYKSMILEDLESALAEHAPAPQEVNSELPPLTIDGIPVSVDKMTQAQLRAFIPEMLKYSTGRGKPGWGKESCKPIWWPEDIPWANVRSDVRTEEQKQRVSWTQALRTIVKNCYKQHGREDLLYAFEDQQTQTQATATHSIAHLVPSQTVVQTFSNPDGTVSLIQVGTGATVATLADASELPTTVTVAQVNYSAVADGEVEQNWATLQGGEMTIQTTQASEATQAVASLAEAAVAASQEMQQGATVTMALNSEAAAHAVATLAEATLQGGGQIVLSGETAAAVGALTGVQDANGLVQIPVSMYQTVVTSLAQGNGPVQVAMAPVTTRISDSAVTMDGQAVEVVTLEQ

The nature of experiment [6]: ATG_NFI_CIS: Attagene CIS-FACTORIAL HepG2 Assay for human Nuclear Factor I (NFI) (AID 2282989). The conditions noted are these: HepG2 cis-regulatory reporter, NFI response element transcription; actives raise or lower the signal. In outline:
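Transfected HepG2 liver cells, exposed 24 h, supplied total RNA for oligo(dT) reverse transcription and reporter-specific PCR. Labelled, HpaI-cut fragments were sized by capillary electrophoresis; DMSO set the baseline for bidirectional fitting.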

The target of experiment [7] is Myc proto-oncogene protein (Homo sapiens) (UniProt P01106). Nature of the experiment: ATG_Myc_CIS: Attagene CIS-FACTORIAL HepG2 Assay for human Myelocytomatosis (Myc) Proto-Oncogene Transcription Factor (AID 2282990). The conditions noted are these: HepG2, Attagene cis-reporter transcription factor activity; actives raise or lower the signal. The method in brief: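 After 24 h chemical treatment of HepG2 cells carrying multiplexed cis-regulated reporter constructs, reporter transcripts quantified by RT-PCR and capillary electrophoresis of fluorescent fragments. Gain or loss fitted against DMSO baseline.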
Sequence of Myc proto-oncogene protein (Homo sapiens) (P01106 whole entry, looked up, the tested form may be a part): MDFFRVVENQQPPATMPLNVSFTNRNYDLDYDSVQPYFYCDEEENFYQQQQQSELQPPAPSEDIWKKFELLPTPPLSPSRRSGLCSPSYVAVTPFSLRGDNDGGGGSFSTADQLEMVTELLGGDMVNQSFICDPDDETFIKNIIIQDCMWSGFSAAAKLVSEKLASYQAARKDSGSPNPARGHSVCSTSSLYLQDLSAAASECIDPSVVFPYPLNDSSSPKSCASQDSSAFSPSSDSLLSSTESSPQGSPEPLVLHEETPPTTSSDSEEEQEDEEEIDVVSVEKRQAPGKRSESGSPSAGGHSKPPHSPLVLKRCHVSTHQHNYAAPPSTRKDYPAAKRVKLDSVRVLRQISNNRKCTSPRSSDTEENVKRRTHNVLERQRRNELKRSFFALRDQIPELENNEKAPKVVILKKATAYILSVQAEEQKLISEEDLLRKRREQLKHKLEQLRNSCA

The nature of experiment [8]: ATG_NF_kB_CIS: Attagene CIS-FACTORIAL HepG2 Assay for human Nuclear Factor Kappa B (NF-kB) (AID 2282991). Conditions: HepG2 Attagene cis-factorial NF-kB reporter mRNA; actives raise or lower the signal. In outline: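 Readout is reporter transcript level, gain or loss versus DMSO, measured 24 h post-dose via RT-PCR, fluorescent labelling and capillary electrophoresis. Human HepG2 liver cells carried transiently transfected CIS reporter constructs reflecting endogenous factors.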

The nature of experiment [9]: ATG_Oct_MLP_CIS: Attagene CIS-FACTORIAL HepG2 Assay for human Octamer-Binding Transcription Factor (Oct) (AID 2282993). Conditions: HepG2 Attagene cis-factorial Oct reporter, mRNA; actives raise or lower the signal. The method in brief:
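Using HepG2 cells bearing transfected cis-reporter constructs, mRNA induction was read after 24 h by fluorescent RT-PCR and capillary electrophoresis, with DMSO defining baseline for gain- or loss-of-signal fits.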

Experiment [10] addresses human Peroxisome Proliferator-activated Receptor alpha (PPARa), PPARA (gene 5465) (UniProt Q07869). Nature of the experiment: ATG_PPARa_TRANS: Attagene TRANS-FACTORIAL HepG2 Assay for human Peroxisome Proliferator-activated Receptor alpha (PPARa) (AID 2283001; active = hit-call score of the fitted dose curve at least 0.9, where 1 is the maximum). The method in brief: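 Read-out is fluorescence of reporter cDNA fragments resolved by capillary electrophoresis after RT-PCR. Human HepG2 liver cells carried transfected PPARa-Gal4 chimera and GAL4-UAS reporter units, treated 24 h; activity scored as increase over DMSO.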

The target of experiment [11] is human Peroxisome Proliferator-activated Receptor delta (PPARd), PPARD (gene 5467) (UniProt Q03181). Nature of the experiment: ATG_PPARd_TRANS: Attagene TRANS-FACTORIAL HepG2 Assay for human Peroxisome Proliferator-activated Receptor delta (PPARd) (AID 2283002; active = hit-call score of the fitted dose curve at least 0.9, where 1 is the maximum). In outline: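 Read-out is induced reporter mRNA, quantified by RT-PCR with fluorescent labelling and capillary electrophoresis after 24 h dosing. Cells are HepG2 transiently carrying multiple GAL4-UAS reporter units driven by exogenous NR-GAL4 chimeras; DMSO serves as baseline.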
Sequence of human Peroxisome Proliferator-activated Receptor delta (PPARd), PPARD (gene 5467) (Q03181 whole entry, looked up, the tested form may be a part): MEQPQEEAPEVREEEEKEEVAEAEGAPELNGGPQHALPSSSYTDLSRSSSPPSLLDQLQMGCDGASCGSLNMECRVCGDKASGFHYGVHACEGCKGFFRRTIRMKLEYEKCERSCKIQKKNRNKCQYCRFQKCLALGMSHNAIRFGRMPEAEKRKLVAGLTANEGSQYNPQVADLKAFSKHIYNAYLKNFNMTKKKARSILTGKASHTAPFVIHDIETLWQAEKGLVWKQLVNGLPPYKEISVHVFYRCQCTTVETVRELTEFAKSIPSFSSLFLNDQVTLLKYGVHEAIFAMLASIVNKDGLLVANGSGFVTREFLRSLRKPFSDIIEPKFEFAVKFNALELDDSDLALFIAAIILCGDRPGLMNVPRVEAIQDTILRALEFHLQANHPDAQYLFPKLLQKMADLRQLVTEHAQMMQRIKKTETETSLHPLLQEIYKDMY

Experiment [12] deals with Cellular tumor antigen p53 (Homo sapiens) (UniProt P04637). Description: ATG_p53_CIS: Attagene CIS-FACTORIAL HepG2 Assay for human p53 Transcription Factor (AID 2282994). The conditions noted are these: HepG2 p53 cis-element reporter, Attagene mRNA; actives raise or lower the signal. In outline:
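Multiplexed reporter mRNA assay in human HepG2 liver cells; cis-regulated units report endogenous factor activity. Values come from bidirectional curve fitting against DMSO negative control after 24 h treatment.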

The nature of experiment [13]: ATG_NRF2_ARE_CIS: Attagene CIS-FACTORIAL HepG2 Assay for human Nuclear Factor Erythroid 2 Related Factor 2 (NFR2) response to Antioxidant Response Elements (ARE) (AID 2282992). Conditions: HepG2 Attagene ARE/NRF2 reporter, transcription factor activity; actives raise or lower the signal. In outline:
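Multiplexed reporter mRNA profiling in HepG2 after a 24 h chemical exposure. Curves fitted in both directions relative to DMSO negative control.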

Experiment [14] is described as follows: BSK_3C_TissueFactor: BioMAP Diversity Plus: 3C Assay for Tissue Factor Biomarker Activity (AID 2282997). Conditions: BioMAP 3C HUVEC, tissue factor biomarker readout; actives raise or lower the signal. The method in brief:
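Values derive from bidirectional curve fitting against DMSO of Tissue Factor ELISA signals, taken 24 h after dosing primary human umbilical vein endothelial cells.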

A short description of experiment [15]: BSK_3C_uPAR: BioMAP Diversity Plus: 3C Assay for Urokinase-type plasminogen activator receptor (uPAR) Biomarker Activity (AID 2282998). The conditions noted are these: BioMAP 3C HUVEC, uPAR biomarker ELISA; actives raise or lower the signal. In outline: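 In this endothelial cell-based assay, human umbilical vein primary cells were treated with chemicals and harvested at 24 h. uPAR was quantified using ELISA, with gains or losses fitted relative to DMSO controls.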
For orientation: ELISA stands for enzyme-linked immunosorbent assay.

A short description of experiment [16]: BSK_4H_Eotaxin3: BioMAP Diversity Plus: 4H Assay for Eotaxin 3 Biomarker Activity (AID 2283000). Conditions: primary human endothelial cells (HUVEC); actives raise or lower the signal. In outline: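 Endothelial primary cells (human umbilical vein) exposed to compound for 24 h. ELISA detection of Eotaxin-3.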
In experiment [17] the target is Hepatocyte nuclear factor 4-alpha (Homo sapiens) (UniProt P41235). Nature of the experiment: ATG_HNF4a_TRANS: Attagene TRANS-FACTORIAL HepG2 Assay for human Hepatocyte Nuclear Factor 4 alpha (HNF4a) (AID 2282982; active = hit-call score of the fitted dose curve at least 0.9, where 1 is the maximum). The conditions noted are these: HepG2 HNF4a transactivation reporter, mRNA readout. The method in brief: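 Readout is fluorescent reporter-transcript fragments resolved by capillary electrophoresis after RT-PCR from HepG2 cells dosed for 24 h. Cells carried transfected GAL4-UAS reporter constructs measuring exogenous NR-GAL4 chimera activity; DMSO served as baseline.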
Sequence of Hepatocyte nuclear factor 4-alpha (Homo sapiens) (P41235 whole entry, looked up, the tested form may be a part): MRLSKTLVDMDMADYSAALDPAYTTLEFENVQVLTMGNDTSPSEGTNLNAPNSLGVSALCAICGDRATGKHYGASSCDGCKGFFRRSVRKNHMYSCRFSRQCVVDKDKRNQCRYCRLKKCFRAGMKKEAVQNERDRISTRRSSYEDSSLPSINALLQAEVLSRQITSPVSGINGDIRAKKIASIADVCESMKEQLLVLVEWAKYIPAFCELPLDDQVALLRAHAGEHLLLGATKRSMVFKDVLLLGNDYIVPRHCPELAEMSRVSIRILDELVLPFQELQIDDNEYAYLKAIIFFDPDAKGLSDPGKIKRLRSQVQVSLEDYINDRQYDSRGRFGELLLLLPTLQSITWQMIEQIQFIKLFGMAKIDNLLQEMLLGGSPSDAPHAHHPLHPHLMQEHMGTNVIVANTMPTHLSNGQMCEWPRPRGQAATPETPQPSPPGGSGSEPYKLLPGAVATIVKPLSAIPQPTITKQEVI

Molecules are shown by their SMILES. Records with an inconclusive call do not appear. The source made the active and inactive calls. Rule for the calls, unless noted: active = hit-call score of the fitted dose curve at least 0.9, where 1 is the maximum; inactive = score below 0.9.

Sequence of human Peroxisome Proliferator-activated Receptor alpha (PPARa), PPARA (gene 5465) (Q07869 whole entry, looked up, the tested form may be a part): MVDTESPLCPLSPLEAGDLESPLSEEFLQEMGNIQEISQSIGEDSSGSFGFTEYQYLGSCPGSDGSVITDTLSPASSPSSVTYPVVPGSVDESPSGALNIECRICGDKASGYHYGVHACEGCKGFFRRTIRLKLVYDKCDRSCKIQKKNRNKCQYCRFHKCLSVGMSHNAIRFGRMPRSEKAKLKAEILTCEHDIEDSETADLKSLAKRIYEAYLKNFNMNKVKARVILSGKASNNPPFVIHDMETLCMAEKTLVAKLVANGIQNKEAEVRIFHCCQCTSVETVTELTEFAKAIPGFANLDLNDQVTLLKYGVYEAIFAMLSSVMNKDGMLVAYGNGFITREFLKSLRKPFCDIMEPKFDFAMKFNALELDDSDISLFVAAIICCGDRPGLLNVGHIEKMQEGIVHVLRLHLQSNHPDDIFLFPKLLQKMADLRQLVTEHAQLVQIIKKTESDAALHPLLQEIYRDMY
Sequence of Transcriptional activator Myb (Homo sapiens) (P10242 whole entry, looked up): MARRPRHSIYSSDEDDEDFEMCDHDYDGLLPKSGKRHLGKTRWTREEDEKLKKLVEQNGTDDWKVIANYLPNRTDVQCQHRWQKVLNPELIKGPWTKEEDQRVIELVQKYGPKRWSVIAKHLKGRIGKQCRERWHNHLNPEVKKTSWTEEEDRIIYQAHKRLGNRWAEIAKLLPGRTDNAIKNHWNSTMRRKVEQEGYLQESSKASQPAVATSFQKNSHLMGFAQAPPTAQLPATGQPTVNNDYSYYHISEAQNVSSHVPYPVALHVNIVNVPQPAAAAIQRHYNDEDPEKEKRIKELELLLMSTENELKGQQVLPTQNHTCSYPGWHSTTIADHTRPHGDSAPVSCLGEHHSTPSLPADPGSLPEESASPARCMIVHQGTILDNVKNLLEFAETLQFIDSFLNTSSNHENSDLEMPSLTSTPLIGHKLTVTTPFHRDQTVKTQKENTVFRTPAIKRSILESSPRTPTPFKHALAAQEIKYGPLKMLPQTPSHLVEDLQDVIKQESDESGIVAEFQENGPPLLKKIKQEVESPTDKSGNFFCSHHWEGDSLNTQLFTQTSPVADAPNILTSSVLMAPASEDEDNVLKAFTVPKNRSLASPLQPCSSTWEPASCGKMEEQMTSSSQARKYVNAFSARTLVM
Sequence of Cellular tumor antigen p53 (Homo sapiens) (P04637 whole entry, looked up): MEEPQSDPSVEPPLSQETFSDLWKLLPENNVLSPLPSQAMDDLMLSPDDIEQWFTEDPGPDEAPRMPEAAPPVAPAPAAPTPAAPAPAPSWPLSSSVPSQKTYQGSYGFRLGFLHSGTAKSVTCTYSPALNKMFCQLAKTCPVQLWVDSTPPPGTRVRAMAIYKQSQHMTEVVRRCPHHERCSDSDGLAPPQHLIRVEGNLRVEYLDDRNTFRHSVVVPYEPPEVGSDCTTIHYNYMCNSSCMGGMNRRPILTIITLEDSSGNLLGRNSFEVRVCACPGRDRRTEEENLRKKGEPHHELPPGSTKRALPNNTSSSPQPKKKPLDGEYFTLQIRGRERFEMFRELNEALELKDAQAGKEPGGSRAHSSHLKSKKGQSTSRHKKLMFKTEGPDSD

On to `CC1(C)CCC(Cc2ccc(Cl)cc2)C1(O)Cn1cncn1` (configuration not stated), for which the compound was called inactive in experiment [1], in [2], in [3], in experiment [4], in experiment [5] and in experiment [6]. For the same compound, the call in [7], in experiment [8], in experiment [9], in [10] and in [11] was inactive.

On to `O=C1C(Cl)=C(Cl)C(=O)c2ccccc21`, for which the call in [1], in experiment [2], in experiment [3], in experiment [4], in [5] and in experiment [6] was inactive. The call in experiment [7], in experiment [8], in experiment [9], in experiment [12] and in experiment [10] was inactive.

Usually AC50 stands for the concentration giving half of the maximal activity seen. Regarding `CC(C)C1CCC(Cc2ccc(Cl)cc2)C1(O)Cn1cncn1` (configuration not stated), the call in [1], in experiment [2], in [4], in experiment [5], in [6] and in [7] was inactive. Besides, the compound was called inactive in experiment [8] and in experiment [9]. For the same compound, the AC50 in experiment [13] was 13.2 µM (active); in [12] it was 11 µM (active).

As to `Cn1sc(Cl)cc1=O`, the result in experiment [1], in [2], in experiment [4], in [5], in experiment [6] and in experiment [7] was inactive. The call in [9], in experiment [12] and in experiment [15] was inactive. For the same compound, the AC50 was 139 µM (active) in experiment [8], 135 µM (active) in experiment [13], 16.2 µM (active) in experiment [14] and 28.2 µM (active) in experiment [16].

In the case of `CCC[CH2][Sn]([Cl])([Cl])[Cl]`, the outcome in experiment [17], in experiment [4], in [5], in [6], in experiment [7] and in experiment [8] was inactive. The result in [9] and in experiment [12] was inactive. Moreover, the AC50 in experiment [13] was 5.38 µM (active).

As to `CCC(=O)c1ccccc1`, the call in [1], in experiment [2], in experiment [4], in experiment [5], in experiment [6] and in experiment [7] was inactive. The compound was classed as inactive in experiment [8], in [13], in [9], in [12], in experiment [10] and in [11].

As for `CC(C)c1cccc(C(C)C)c1O`, the result in experiment [1], in experiment [2], in experiment [3], in experiment [4], in experiment [5] and in experiment [6] was inactive. Further, the compound was called inactive in [7], in experiment [8], in experiment [9], in experiment [12] and in experiment [11].
